Source: PubChem BioAssay (NCATS)
Results filed as inconclusive are left out. Calls of active or inactive are those of the source. Calls come from the whole dose curve; as a rule, active = well fitted inhibition curve with a large enough effect; inconclusive = small, poorly fitted or top-dose-only effect; inactive = flat fitted curve, though single readings scatter.

Assays:
Test in all cases: qHTS profiling for inhibitors of Plasmodium falciparum proliferation (AID 504749); note: nearly all actives have a fitted effect of over 60% in size
Conditions in all cases: P. falciparum in erythrocytes, SYBR Green DNA, 72 h; series mostly up to 28.7 µM
PAD = system: PAD
How it was run: (§1)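 Infected RBCs, 0.3% parasitemia/2.5% Hct final; cpd 72 h, 37 C, 5% CO2; lysis buffer with saponin/triton/SYBR Green I, o/n RT dark; FI 485/535; norm. to artemisinin (0.29 uM) and DMSO.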

PC15 = system: PC15
How it was run: as §1

PC26 = system: PC26
How it was run: as §1

PC49 = system: PC49
How it was run: as §1

SC27B = system: SC27B
How it was run: as §1

TAB109 = system: TAB109
How it was run: as §1

TAB113 = system: TAB113
How it was run: as §1

TAB165 = system: TAB165
How it was run: as §1

W2 = system: W2
How it was run: as §1

Measured: Potency

CC(C)O
inactive: PAD | PC15 | PC26 | PC49 | SC27B | TAB109 | TAB113 | TAB165 | W2

[O]=[Bi][O]C(=O)[O][Bi]=[O]
inactive: PAD | PC15 | PC26 | PC49 | SC27B | TAB109 | TAB113 | TAB165 | W2

NCC(O)CC(=O)O (stereo not given)
inactive: PAD | PC15 | PC26 | PC49 | SC27B | TAB109 | TAB113 | TAB165 | W2

OB(O)O
inactive: PAD | PC15 | PC26 | PC49 | SC27B | TAB109 | TAB113 | TAB165 | W2

OCl
inactive: PAD | PC15 | PC26 | PC49 | SC27B | TAB109 | TAB113 | TAB165 | W2

NCC[C@H](O)C(=O)N[C@@H]1C[C@H](N)[C@@H](O[C@H]2O[C@H](CN)[C@@H](O)[C@H](O)[C@H]2O)[C@H](O)[C@H]1O[C@H]1O[C@H](CO)[C@@H](O)[C@H](N)[C@H]1O
inactive: PAD | PC15 | PC26 | PC49 | SC27B | TAB109 | TAB113 | TAB165 | W2

CC1C(=O)CC2C3(C)CCC2(C(C)C(=O)O)C(=O)C13 (stereo not given)
inactive: PAD | PC15 | PC26 | PC49 | SC27B | TAB109 | TAB113 | TAB165 | W2

CC(=O)[C@H]1CC[C@H]2[C@@H]3C=CC4=CC(=O)CC[C@@]4(C)[C@H]3CC[C@]12C
inactive: PAD | PC15 | PC26 | PC49 | SC27B | TAB109 | TAB113 | TAB165 | W2

CCOC(C)OCC
inactive: PAD | PC15 | PC26 | PC49 | SC27B | TAB109 | TAB113 | TAB165 | W2

FC(F)(F)C(F)(F)C(F)(F)C(F)(F)C(F)(F)F
inactive: PAD | PC15 | PC26 | PC49 | SC27B | TAB109 | TAB113 | TAB165 | W2

CCCc1nc(C(C)(C)O)c(C(=O)OCc2oc(=O)oc2C)n1Cc1ccc(-c2ccccc2-c2nn[nH]n2)cc1
inactive: PAD | PC15 | PC26 | PC49 | SC27B | TAB109 | TAB113 | TAB165 | W2

CC(C)(C)c1ccc2c(S(=O)(=O)O)c(C(C)(C)C)ccc2c1
inactive: PAD | PC15 | PC26 | PC49 | SC27B | TAB109 | TAB113 | TAB165 | W2

C=CCOc1ccc(CC(=O)O)cc1Cl
inactive: PAD | PC15 | PC26 | PC49 | SC27B | TAB109 | TAB113 | TAB165 | W2

COc1cc(S(C)=O)ccc1-c1nc2ncccc2[nH]1 (stereo not given)
inactive: PAD | PC15 | PC26 | PC49 | SC27B | TAB109 | TAB113 | TAB165 | W2

CC(CNC(=O)c1cccnc1)NC(=O)c1cccnc1 (stereo not given)
inactive: PAD | PC15 | PC26 | PC49 | SC27B | TAB109 | TAB113 | TAB165 | W2

CNC(=O)OCc1cccc(COC(=O)NC)n1
inactive: PAD | PC15 | PC26 | PC49 | SC27B | TAB109 | TAB113 | TAB165 | W2

CCN(CC)CCOC(=O)c1cccnc1
inactive: PAD | PC15 | PC26 | PC49 | SC27B | TAB109 | TAB113 | TAB165 | W2

FCOC(C(F)(F)F)C(F)(F)F
inactive: PAD | PC15 | PC26 | PC49 | SC27B | TAB109 | TAB113 | TAB165 | W2

CCC(C)[C@@H](N)C(=O)O (stereo not given in full)
inactive: PAD | PC15 | PC26 | PC49 | SC27B | TAB109 | TAB113 | TAB165 | W2

O=S(=O)(O)CC(S)CS (stereo not given)
inactive: PAD | PC15 | PC26 | PC49 | SC27B | TAB109 | TAB113 | TAB165 | W2

CCC(O)c1ccccc1 (stereo not given)
inactive: PAD | PC15 | PC26 | PC49 | SC27B | TAB109 | TAB113 | TAB165 | W2

CCOC(=O)Cc1ccc(-c2ccccc2)cc1
inactive: PAD | PC15 | PC26 | PC49 | SC27B | TAB109 | TAB113 | TAB165 | W2

O=C(NNCS(=O)(=O)O)c1ccncc1
inactive: PAD | PC15 | PC26 | PC49 | SC27B | TAB109 | TAB113 | TAB165 | W2

c1ccc(-n2cnnn2)cc1
inactive: PAD | PC15 | PC26 | PC49 | SC27B | TAB109 | TAB113 | TAB165 | W2

CC12CCC(C1)C(C)(C)C2=O (stereo not given)
inactive: PAD | PC15 | PC26 | PC49 | SC27B | TAB109 | TAB113 | TAB165 | W2
